What all share (experiment): DAPPL (digital affinity profiling via proximity ligation, sequencing); 10 mM Tris-HCl pH 7.5, 50 mM NaCl, 1 mM DTT, 4% glycerol, room temperature, 30 min; GST-TFs on glutathione beads, 16-mer random dsDNA library, 0.1% formaldehyde crosslink after washing; high values mean tight binding
For one experiment, the target named is T1, FLI1 (Homo sapiens, UniProt Q01543 1-452).
T1 sequence: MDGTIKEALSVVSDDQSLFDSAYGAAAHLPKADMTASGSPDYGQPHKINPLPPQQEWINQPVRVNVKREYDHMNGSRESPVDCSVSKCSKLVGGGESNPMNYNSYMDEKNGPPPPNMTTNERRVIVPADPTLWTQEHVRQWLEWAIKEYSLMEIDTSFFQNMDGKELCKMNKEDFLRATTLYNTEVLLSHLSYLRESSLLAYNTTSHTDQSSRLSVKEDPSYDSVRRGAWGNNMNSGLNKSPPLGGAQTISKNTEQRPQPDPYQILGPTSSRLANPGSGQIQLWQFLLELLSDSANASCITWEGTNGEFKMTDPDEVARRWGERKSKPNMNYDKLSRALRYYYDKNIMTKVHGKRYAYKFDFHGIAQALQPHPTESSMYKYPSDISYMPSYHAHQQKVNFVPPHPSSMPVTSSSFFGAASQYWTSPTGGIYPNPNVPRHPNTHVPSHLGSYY
The settings on record: protein: recombinant; tags: N-terminal GST; dsDNA, one strand shown. The method, boiled down:
(§1)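 Pools of DNA-barcoded human transcription factors, expressed in yeast as GST fusions on glutathione beads and combined with a tag-only sample, were incubated with 200 nmole of a 16-mer random double-stranded DNA library. Incubation took 30 min at room temperature in Tris/NaCl/DTT/glycerol buffer and was followed by washing, 0.1% formaldehyde crosslinking, proximity ligation (BsaI/T4 ligase, 1 h, 37 °C), PCR amplification and sequencing on an Illumina NextSeq500. Binding signal is the ratio of a hexamer's read frequency for a factor to its frequency for the tag-only sample.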

Another experiment deals with T2, ELK1 (Homo sapiens, UniProt P19419 1-428).
T2 sequence: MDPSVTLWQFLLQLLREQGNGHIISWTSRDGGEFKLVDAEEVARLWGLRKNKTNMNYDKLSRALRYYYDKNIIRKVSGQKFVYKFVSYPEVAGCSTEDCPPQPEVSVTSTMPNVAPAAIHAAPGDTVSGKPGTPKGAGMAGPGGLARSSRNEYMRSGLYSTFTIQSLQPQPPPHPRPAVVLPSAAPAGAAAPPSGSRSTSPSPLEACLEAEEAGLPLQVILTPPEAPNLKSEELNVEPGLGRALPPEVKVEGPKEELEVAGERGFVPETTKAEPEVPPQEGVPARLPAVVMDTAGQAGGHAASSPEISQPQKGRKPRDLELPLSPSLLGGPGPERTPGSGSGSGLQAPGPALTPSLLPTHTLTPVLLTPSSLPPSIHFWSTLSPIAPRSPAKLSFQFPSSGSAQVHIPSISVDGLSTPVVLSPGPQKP
The settings on record: protein: recombinant; tags: N-terminal GST; dsDNA, one strand shown. In outline:
as §1

The target of a further experiment is T3, GABPA (Homo sapiens, UniProt Q06546 1-454).
T3 sequence: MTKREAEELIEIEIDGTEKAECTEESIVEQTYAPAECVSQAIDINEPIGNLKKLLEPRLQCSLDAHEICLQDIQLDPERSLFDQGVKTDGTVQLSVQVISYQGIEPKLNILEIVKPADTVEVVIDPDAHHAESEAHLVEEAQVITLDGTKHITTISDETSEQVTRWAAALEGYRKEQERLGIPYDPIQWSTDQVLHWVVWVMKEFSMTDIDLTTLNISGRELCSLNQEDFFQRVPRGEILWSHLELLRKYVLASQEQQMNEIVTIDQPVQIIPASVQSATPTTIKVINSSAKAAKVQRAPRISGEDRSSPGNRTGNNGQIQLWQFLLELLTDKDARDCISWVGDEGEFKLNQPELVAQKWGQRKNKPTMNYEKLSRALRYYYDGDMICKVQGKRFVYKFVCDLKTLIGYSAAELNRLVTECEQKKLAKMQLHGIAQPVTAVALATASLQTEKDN
The settings on record: protein: recombinant; tags: N-terminal GST; dsDNA, one strand shown. In outline:
as §1

For the next experiment, the target named is T4, ERG (Homo sapiens, UniProt P11308 1-479).
T4 sequence: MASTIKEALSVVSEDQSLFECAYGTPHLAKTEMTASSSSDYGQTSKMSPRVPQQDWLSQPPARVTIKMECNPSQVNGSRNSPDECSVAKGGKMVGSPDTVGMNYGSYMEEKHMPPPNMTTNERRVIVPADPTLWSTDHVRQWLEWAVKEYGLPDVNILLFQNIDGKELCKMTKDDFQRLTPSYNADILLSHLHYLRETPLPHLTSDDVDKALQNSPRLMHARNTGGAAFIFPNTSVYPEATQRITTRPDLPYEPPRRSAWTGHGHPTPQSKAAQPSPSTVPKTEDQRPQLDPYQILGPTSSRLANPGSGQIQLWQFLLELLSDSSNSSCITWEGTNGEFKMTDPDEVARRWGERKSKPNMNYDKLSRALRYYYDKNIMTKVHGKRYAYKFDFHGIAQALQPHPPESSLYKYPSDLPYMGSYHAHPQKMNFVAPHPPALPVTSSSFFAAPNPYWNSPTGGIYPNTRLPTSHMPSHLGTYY
The settings on record: protein: recombinant; tags: N-terminal GST; dsDNA, one strand shown. In outline:
as §1

The target in the next experiment is ELF1 (Homo sapiens, UniProt P32519 1-619). The settings on record: protein: recombinant; tags: N-terminal GST; dsDNA, one strand shown. The method, boiled down:
as §1

In the next experiment the target is T5, EHF (Homo sapiens, UniProt Q9NZC4 1-300).
T5 sequence: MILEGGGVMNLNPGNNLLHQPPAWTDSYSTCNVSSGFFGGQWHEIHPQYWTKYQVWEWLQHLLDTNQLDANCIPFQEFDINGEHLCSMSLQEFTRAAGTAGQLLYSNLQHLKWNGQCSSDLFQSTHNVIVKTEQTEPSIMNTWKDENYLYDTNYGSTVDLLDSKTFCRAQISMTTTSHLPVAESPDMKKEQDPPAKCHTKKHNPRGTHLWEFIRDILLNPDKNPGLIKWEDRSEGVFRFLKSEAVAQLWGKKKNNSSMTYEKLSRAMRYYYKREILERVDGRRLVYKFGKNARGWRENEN
The settings on record: protein: recombinant; tags: N-terminal GST; dsDNA, one strand shown. In outline:
as §1

In a further experiment the target is SPI1 (Homo sapiens, UniProt P17947 1-270). The settings on record: protein: recombinant; tags: N-terminal GST; dsDNA, one strand shown. The method, boiled down:
as §1

Another experiment addresses SPIB (Homo sapiens, UniProt Q01892 1-262). As to conditions: protein: recombinant; tags: N-terminal GST; dsDNA, one strand shown. The method, boiled down: as §1
The target in a further experiment is T6, ELK3 (Homo sapiens, UniProt P41970 1-407).
T6 sequence: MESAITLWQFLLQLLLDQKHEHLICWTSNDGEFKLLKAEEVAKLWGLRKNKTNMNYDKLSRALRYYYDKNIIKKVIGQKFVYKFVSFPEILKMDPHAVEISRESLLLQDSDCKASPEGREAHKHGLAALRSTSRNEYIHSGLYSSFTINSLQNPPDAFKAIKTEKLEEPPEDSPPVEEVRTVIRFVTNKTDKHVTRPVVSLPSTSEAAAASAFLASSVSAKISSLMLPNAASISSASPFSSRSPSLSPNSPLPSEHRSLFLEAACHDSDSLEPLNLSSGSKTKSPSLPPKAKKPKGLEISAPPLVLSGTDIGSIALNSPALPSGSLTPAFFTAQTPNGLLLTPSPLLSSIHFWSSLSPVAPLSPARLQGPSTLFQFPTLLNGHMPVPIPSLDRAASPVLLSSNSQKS
As to conditions: protein: recombinant; tags: N-terminal GST; dsDNA, one strand shown. In outline: as §1

Another experiment concerns the target T7, FEV (Homo sapiens, UniProt Q99581 1-238).
T7 sequence: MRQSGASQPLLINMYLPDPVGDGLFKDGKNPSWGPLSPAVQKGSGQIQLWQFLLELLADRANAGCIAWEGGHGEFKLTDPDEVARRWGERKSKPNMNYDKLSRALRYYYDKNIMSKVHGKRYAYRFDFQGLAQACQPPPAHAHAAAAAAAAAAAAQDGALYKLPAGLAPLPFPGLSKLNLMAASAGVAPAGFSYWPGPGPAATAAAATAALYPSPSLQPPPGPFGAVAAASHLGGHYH
The settings on record: protein: recombinant; tags: N-terminal GST; dsDNA, one strand shown. The method, boiled down:
as §1

For a further experiment, the target named is ETV5 (Homo sapiens, UniProt P41161 1-510). As to conditions: protein: recombinant; tags: N-terminal GST; dsDNA, one strand shown. The method, boiled down: as §1
In another experiment the target is HSF1 (Homo sapiens, UniProt Q00613 1-529). The settings on record: protein: recombinant; tags: N-terminal GST; chain copies: 3; dsDNA, one strand shown. The method, boiled down: as §1
A further experiment addresses T8, SPIC (Homo sapiens, UniProt Q8N5J4 1-248).
T8 sequence: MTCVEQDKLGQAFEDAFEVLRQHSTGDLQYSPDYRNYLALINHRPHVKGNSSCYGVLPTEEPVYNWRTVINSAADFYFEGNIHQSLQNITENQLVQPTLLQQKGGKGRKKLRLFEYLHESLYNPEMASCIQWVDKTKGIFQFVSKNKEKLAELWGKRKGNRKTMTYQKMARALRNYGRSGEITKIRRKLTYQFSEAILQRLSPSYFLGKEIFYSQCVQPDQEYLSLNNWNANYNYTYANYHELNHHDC
The settings on record: protein: recombinant; tags: N-terminal GST; dsDNA, one strand shown. In outline: as §1

In the next experiment the target is ELF4 (Homo sapiens, UniProt Q99607 1-663). The settings on record: protein: recombinant; tags: N-terminal GST; dsDNA, one strand shown. The method, boiled down: as §1
The target of a further experiment is T9, ELK4 (Homo sapiens, UniProt P28324-2 1-405).
T9 sequence: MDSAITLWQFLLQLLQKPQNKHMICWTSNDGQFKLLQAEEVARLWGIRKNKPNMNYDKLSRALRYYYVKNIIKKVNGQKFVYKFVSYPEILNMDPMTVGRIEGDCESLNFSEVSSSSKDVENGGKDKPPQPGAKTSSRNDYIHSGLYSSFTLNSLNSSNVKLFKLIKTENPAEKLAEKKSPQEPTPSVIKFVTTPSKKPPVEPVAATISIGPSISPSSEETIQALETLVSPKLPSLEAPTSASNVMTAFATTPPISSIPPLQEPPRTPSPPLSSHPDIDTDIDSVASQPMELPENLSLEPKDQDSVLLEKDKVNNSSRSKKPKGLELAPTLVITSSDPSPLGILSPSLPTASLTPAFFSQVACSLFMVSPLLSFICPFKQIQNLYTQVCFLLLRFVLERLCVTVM
As to conditions: protein: recombinant; tags: N-terminal GST; dsDNA, one strand shown. In outline: as §1

Another experiment has as its target T10, ETV2 (Homo sapiens, UniProt O00321 1-342).
T10 sequence: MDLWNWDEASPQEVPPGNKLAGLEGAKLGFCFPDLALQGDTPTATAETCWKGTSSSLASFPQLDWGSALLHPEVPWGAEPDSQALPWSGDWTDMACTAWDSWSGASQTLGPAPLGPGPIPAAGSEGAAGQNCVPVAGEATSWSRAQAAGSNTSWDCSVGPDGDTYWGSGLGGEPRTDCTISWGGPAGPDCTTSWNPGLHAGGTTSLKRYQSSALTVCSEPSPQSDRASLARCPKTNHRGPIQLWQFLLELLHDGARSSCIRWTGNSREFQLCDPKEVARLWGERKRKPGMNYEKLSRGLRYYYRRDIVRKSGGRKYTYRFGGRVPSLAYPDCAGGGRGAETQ
The settings on record: protein: recombinant; tags: N-terminal GST; dsDNA, one strand shown. The method, boiled down: as §1

A further experiment addresses T11, ELF3 (Homo sapiens, UniProt P78545 1-371).
T11 sequence: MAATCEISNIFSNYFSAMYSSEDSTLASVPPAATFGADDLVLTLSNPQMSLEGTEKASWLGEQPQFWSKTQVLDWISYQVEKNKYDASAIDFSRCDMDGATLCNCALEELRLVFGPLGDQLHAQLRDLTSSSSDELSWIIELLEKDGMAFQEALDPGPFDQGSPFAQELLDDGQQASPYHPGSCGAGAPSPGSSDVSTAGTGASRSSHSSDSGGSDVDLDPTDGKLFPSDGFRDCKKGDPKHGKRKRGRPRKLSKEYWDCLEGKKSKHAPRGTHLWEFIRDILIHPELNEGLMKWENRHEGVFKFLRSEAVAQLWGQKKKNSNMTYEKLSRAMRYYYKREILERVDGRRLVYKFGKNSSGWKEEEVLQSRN
As to conditions: protein: recombinant; tags: N-terminal GST; dsDNA, one strand shown. The method, boiled down:
as §1

For another experiment, the target named is ETV1 (Homo sapiens, UniProt P50549 1-477). The settings on record: protein: recombinant; tags: N-terminal GST; dsDNA, one strand shown. The method, boiled down: as §1
Sequence of ETV1 (P50549 whole entry): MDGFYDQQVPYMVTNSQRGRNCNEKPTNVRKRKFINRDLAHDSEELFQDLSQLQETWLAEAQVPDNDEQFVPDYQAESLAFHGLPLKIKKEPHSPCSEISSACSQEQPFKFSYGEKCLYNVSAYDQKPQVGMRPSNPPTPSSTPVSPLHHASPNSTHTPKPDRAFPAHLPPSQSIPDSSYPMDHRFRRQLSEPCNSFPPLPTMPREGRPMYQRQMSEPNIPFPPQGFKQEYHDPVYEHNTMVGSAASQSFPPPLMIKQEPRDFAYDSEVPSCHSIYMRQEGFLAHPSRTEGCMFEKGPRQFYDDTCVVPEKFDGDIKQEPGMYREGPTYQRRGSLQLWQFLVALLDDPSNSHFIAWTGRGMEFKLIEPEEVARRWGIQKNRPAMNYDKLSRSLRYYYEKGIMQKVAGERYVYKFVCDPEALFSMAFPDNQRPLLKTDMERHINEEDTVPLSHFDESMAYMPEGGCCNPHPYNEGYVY

Sequence of ELF1 (P32519 whole entry): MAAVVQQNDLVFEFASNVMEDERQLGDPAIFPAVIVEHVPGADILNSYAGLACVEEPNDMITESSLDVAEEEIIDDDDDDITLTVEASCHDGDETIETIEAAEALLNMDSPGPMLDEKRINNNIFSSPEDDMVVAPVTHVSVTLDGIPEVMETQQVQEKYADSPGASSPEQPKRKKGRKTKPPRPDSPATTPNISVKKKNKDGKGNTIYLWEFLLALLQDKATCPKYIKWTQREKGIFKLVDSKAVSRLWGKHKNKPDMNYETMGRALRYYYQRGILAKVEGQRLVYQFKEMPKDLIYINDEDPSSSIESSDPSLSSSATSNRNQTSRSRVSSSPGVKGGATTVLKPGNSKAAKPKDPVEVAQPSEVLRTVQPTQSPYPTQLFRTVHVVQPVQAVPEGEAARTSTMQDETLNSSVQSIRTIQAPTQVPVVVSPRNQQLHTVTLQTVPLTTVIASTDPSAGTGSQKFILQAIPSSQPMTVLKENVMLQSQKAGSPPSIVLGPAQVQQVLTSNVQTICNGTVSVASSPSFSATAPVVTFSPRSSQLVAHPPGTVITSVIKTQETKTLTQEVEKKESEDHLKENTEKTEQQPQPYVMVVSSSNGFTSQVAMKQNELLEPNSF
Sequence of HSF1 (Q00613 whole entry): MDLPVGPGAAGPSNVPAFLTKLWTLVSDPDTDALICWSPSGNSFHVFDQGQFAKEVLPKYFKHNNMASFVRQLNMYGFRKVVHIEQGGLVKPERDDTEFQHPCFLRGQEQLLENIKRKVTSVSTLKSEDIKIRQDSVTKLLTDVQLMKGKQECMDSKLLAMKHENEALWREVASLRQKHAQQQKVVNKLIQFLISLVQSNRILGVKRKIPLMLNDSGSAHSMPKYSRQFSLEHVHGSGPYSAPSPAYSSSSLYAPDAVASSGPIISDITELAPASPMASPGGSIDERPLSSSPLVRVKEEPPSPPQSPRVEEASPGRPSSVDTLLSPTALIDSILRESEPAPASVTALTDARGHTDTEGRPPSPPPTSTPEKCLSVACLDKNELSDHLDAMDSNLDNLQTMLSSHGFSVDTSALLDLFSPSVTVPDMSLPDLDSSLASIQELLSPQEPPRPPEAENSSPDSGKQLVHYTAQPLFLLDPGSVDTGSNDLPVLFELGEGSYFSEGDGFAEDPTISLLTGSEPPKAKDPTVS
Sequence of ELF4 (Q99607 whole entry): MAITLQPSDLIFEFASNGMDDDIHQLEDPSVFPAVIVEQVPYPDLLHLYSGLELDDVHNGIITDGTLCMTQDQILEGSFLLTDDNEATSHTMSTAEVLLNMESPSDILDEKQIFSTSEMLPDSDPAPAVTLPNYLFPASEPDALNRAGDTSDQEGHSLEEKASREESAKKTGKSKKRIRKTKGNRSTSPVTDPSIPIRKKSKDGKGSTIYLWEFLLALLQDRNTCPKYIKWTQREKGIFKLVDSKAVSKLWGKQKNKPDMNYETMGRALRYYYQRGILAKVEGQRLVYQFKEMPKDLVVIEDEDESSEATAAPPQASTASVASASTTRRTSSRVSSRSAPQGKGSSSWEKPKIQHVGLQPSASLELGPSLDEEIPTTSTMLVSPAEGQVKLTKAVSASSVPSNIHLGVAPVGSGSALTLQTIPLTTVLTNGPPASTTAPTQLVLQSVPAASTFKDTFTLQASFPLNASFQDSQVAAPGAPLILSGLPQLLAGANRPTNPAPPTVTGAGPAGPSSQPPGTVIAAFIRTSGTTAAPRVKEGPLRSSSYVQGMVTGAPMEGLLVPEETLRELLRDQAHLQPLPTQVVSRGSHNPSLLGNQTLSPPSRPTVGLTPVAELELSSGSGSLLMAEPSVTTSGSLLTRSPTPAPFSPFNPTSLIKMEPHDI
Sequence of ETV5 (P41161 whole entry): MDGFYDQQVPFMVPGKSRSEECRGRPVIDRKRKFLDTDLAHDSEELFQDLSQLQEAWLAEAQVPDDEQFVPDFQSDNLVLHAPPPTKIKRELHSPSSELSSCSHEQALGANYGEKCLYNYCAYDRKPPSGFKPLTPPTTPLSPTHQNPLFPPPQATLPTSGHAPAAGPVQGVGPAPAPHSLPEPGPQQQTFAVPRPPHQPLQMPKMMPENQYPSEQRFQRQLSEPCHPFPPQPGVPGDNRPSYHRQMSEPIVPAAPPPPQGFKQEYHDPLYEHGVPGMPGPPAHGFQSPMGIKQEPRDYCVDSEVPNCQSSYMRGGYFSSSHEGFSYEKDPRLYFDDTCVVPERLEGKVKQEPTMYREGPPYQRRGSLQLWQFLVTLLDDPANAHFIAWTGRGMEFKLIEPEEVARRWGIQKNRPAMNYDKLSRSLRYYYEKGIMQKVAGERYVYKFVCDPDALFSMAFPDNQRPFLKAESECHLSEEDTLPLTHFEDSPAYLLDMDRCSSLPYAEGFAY
Sequence of SPIB (Q01892 whole entry): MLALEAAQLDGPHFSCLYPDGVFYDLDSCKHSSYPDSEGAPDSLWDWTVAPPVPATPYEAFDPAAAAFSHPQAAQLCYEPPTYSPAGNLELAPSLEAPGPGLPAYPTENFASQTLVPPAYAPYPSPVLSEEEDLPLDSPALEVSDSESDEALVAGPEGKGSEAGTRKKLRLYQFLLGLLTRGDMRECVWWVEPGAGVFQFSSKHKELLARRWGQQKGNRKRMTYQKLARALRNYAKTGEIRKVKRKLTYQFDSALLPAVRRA

For the sequence TGACCA, the binding signal is 1.25 fold enrichment (6-mer frequency, TF over GST control) with FLI1; 1.32 fold enrichment (6-mer frequency, TF over GST control) in the experiment with ELK1; 1.33 fold enrichment (6-mer frequency, TF over GST control) with GABPA; 1.15 fold enrichment (6-mer frequency, TF over GST control) with ERG; 1.29 fold enrichment (6-mer frequency, TF over GST control) in the experiment with ELF1; 1.33 fold enrichment (6-mer frequency, TF over GST control) with EHF. Also, the binding signal is 1.25 fold enrichment (6-mer frequency, TF over GST control) with SPI1; 1.21 fold enrichment (6-mer frequency, TF over GST control) with SPIB; 1.45 fold enrichment (6-mer frequency, TF over GST control) with ELK3; 1.22 fold enrichment (6-mer frequency, TF over GST control) in the experiment with FEV; 1.23 fold enrichment (6-mer frequency, TF over GST control) with ETV5; 1.05 fold enrichment (6-mer frequency, TF over GST control) with HSF1. Also, the binding signal in the experiment with SPIC was 1.06 fold enrichment (6-mer frequency, TF over GST control); in the experiment with ELF4, 1.29 fold enrichment (6-mer frequency, TF over GST control); in the experiment with ELK4, 1.29 fold enrichment (6-mer frequency, TF over GST control); with ETV2, 1.17 fold enrichment (6-mer frequency, TF over GST control); with ELF3 it was 1.11 fold enrichment (6-mer frequency, TF over GST control); in the experiment with ETV1, 1.21 fold enrichment (6-mer frequency, TF over GST control).

Values taken from paper PMC7862700, “An all-to-all approach to the identification of sequence-specific readers for epigenetic DNA modifications on cytosine”.
